Test results published in publication PMC4552634, “A New Set of Chemical Starting Points with Plasmodium falciparum Transmission-Blocking Potential for Antimalarial Drug Discovery” (PLoS ONE, 2015).
Hit rate of the full screen: of about 13,000 compounds, about 3,200 (25%) showed an effect of 50% or more. This is one part of the list.

test system: P. falciparum stage V gametocytes; design: BacTiter-Glo ATP luminescence viability of purified stage V gametocytes in 384-well plates, per cent inhibition versus DMSO; conditions: 48 h, 5 µM; inhibitor

SMILES | % Inhibition
O=C(/C=C/c1cc(F)c(F)cc1F)N1CCC(CN2CCC(c3c[nH]c4ccccc34)CC2)CC1 [TCMDC-140383] | -20.73%
CC1CN(Cc2cccc(F)c2)CCN1c1ccc(NC(=O)c2ccc(F)cc2)cc1 (centres unmarked) [TCMDC-135017] | -0.6551%
O=C(O)c1ccc(NC(=O)C2CC(=O)N(Cc3ccc(Cl)cc3)C(=Nc3ccc(Cl)cc3)S2)cc1 (centres unmarked) [TCMDC-124036] | -57.25%
CC(C)(C)c1ccc(CNC(=O)COc2ccc(-c3nnc(-c4cccc([N+](=O)[O-])c4)o3)cc2[N+](=O)[O-])cc1 [TCMDC-134986] | -5.433%
c1cncc(-c2cc(N3CCc4ccccc4C3)nc(-c3ccncc3)n2)c1 [TCMDC-125419] | 60.68%
CNCCNCc1ccc(-c2ccc(-c3nc4c(C)cccc4[nH]3)cc2)cc1 [TCMDC-132837] | 80.14%
Cc1ccc2[nH]c(-c3ccccc3N)cc2c1 [TCMDC-131289] | -61.86%
CCc1ccc(C2CCN(CCCCNC(=O)c3ccc(-c4ccc(C(F)(F)F)cc4)cc3)CC2)c(OCCO)c1 [TCMDC-138761] | 105.9%
CCCCC(CC)C(=O)C(NC(=O)[C@H](CSC(c1ccccc1)(c1ccccc1)c1ccccc1)NC(=O)OC(C)(C)C)C(=O)OC (some centres unmarked) [TCMDC-138083] | 0.3187%
COc1cc(OC)c(NC(=O)Nc2ccnc3ccccc23)cc1Cl [TCMDC-139463] | 15%
CCCCc1ccc(C(=O)Nc2ccc3nc(N4CCN(CC)CC4)cc(C)c3c2)cc1 [TCMDC-125578] | -16.83%
CC(=O)Nc1cccc(C(=O)Nc2ccc(-c3cccc(-c4nc5c(C)cccc5[nH]4)c3)cc2)c1 [TCMDC-132141] | -0.1401%
CCOc1ccc2nc(C)cc(NN=Cc3cccnc3)c2c1 [TCMDC-142047] | 3.839%
O=C(/C=C/c1ccc(C(F)(F)F)cc1)N1CCc2cc3nccc(N4CCN5CCC[C@H]5C4)c3cc21 [TCMDC-140045] | 20.84%
CCN(CC)CCNC(=O)c1ccc(NC(=O)c2ccc(-c3cc(NC(=O)CC4CCCC4)ccc3C)cc2)cc1 [TCMDC-133707] | 110.3%
CCc1ccc(NC(=O)c2cccc(CN3CCCN(Cc4ccc(OC)cc4)CC3)c2)cc1 [TCMDC-135990] | -23.52%
O=C(Nc1ccc(-c2nc3ccccc3[nH]2)cc1)c1ccc(S(=O)(=O)N2CCCCCC2)cc1 [TCMDC-125712] | -20.46%
Cc1nc(N)nc(N)c1CCCOc1ccccc1Cl [TCMDC-137929] | 3.372%
Clc1cc(Nc2ncnc3cc(C#C[C@H]4CCCN4)sc23)cc2[nH]c(Cc3ccccc3)nc12 [TCMDC-134519] | 58.91%
NC(N)=NN=Cc1cc([N+](=O)[O-])ccc1Sc1ccccc1CO [TCMDC-137883] | 34.86%
Cc1ccc(C(=O)Nc2ccc(F)cc2)cc1-c1nc(NC2CC(C)(C)NC(C)(C)C2)nc2c1ccc(=O)n2-c1c(F)cccc1F [TCMDC-135391] | 95.1%

SMILES | % Inhibition
CCN(CC)C(=O)C1CCCN(c2cc(C)nc(Nc3ccc(Cl)cc3)n2)C1 (centres unmarked) [TCMDC-132204] | -2.665%
CCc1cn2c3c(cc(C(=O)N[C@@H](Cc4ccccc4)[C@H](O)CNCCOC)cc13)N(C)S(=O)(=O)CC2 [TCMDC-135799] | 12.82%
CN1CCCC(CN2CCN(Cc3cccc(-c4cccc(-c5nc6ccccc6[nH]5)c4)c3)CC2)C1 (centres unmarked) [TCMDC-133912] | 100.3%
CCOc1cc2c(cc1OCC)C(c1cc(OC)c(O)cc1Cl)NCC2 (centres unmarked) [TCMDC-124488] | -19.03%
CN1CC[C@@H](Oc2cc(NC(=O)Nc3ccc(Cl)c(C(F)(F)F)c3)ccc2Cl)C1 [TCMDC-136149] | 23.18%
CCN(CC)CCN(Cc1ccc(-c2ccc(C(F)(F)F)cc2)cc1)C(=O)Cn1c(CCc2cccc(F)c2F)nc(=O)c2ccccc21 [TCMDC-140922] | 60.98%
COc1nc(NCC(C)C)nc(Oc2ccc(=O)n(Cc3ccccc3)n2)n1 [TCMDC-124913] | 48.86%
CC(C)CNCc1cccc(-c2cccc(CN(CCCN3CCN(C)CC3)C(=O)/C=C/c3ccccc3)c2)c1 [TCMDC-140541] | 106.7%
COCCn1c(-c2cccc(Cl)c2)nn(-c2ccc([N+](=O)[O-])cc2C#N)c1=S [TCMDC-134719] | 95.24%
NCCCNc1ccc(-c2ccc(NC(=O)Nc3cc(C(F)(F)F)ccc3F)cc2)cn1 [TCMDC-133550] | 53.18%
Cc1ccc(N2C(=O)C3C(C2=O)C2(c4ccccc4)C(=O)C3(c3ccccc3)C(c3ccccc3)=C2c2ccccc2)cc1 (centres unmarked) [TCMDC-124241] | -3.804%
FC(F)(F)c1cccc(CNCCCCCNCc2ccc(Cl)cc2)c1 [TCMDC-140403] | 31.4%
c1cn(CCCNc2ncc(-c3ccsc3)c(-c3nccs3)n2)cn1 [TCMDC-125364] | 29.61%
Oc1ccc2[nH]c(-c3cccc(F)c3)nc2c1CN1CCCC1 [TCMDC-136531] | -40.99%
CCc1c(C(=O)NC2CCC(N3CCC(c4ccccc4C)CC3)CC2)[nH]c2ccc(OC)cc12 (centres unmarked) [TCMDC-133531] | -38.07%
COc1ccc2ccccc2c1CON1C(N)=NC(N)=NC1(C)C [TCMDC-131789] | 14.14%
Cn1ccnc1CNC(=O)c1ccc(-c2cccc(-c3nc4cc(F)ccc4[nH]3)c2)cc1 [TCMDC-132354] | -5.334%
O=C(/C=C/c1ccc([N+](=O)[O-])cc1)N1CCC(NS(=O)(=O)c2cccc(C(F)(F)F)c2)CC1 [TCMDC-139443] | -15.57%
CC(=O)c1c(CC(=O)O)c2ccccc2n1O [TCMDC-131414] | 58.24%
CCCc1cc(Cc2cnc(N)nc2N)cc(CCC)c1OCCCCCC(=O)OCC [TCMDC-137289] | -20.26%
